HT1080 IDH1KD tx: kills HT-1080 cells with IDH1 knockdown; Potency, µM (series often up to 46.1 µM), inactives show top-dose activity, negative = toxicity, hits mostly cytotoxic; actives 2% (n = 360,000); HT-1080 IDH1 knockdown viability, ATP luminescence, 48 h; AID 686971;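 note: potency is the fitted concentration of half-maximal effect; 0% = DMSO wells and -100% = cell-free medium wells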
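CellTiter-Glo luminescence after 48 h compound exposure at 37 degrees C of IDH1-knockdown HT-1080 cells in 5% FBS RPMI. %Activity scaled between DMSO wells and cell-free media wells, with curves fitted and assigned curve classes.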
TDP1 cell CPT: DT40-hTDP1 cell growth loss with CPT; chicken DT40 Tdp1-/-;hTDP1 cells + 20 nM CPT, ATP luminescence, 48 h; Potency, µM (titrated, usually from 46.2 µM), without a hit: top-dose activity change, negative = growth inhibition, usual class: inhibitors; actives 12% (n = 420,000); AID 686979; note: potency is the fitted concentration of half-maximal effect; nearly all actives have a fitted effect of over 55% in size
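Chicken DT40 Tdp1-/- cells complemented with human TDP1, 400 cells/well, exposed to compounds plus 20 nM camptothecin for at least 48 h at 37 C; viability read as ATP content by CellTiter-Glo luminescence.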
HT1080NT lethal: kills 2HG-producing HT-1080-NT fibrosarcoma cells; Potency, µM (top dose mostly 46.1 µM), for inactives: at the top dose activity, negative = less viability, actives largely listed as cytotoxic; HT-1080-NT fibrosarcoma viability, CellTiter-Glo ATP luminescence, 48 h; actives 1.6% (n = 360,000); AID 686970;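 note: NT is the 2HG producing partner of a matched IDH1 knockdown line; potency is the fitted concentration of half-maximal effect; 0% = DMSO-treated cells and -100% = media-only wells without cells; nearly all actives have a fitted effect of over 55% in size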
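750 cells/well, RPMI + 5% FBS; 2 h settle, compound pin-transfer, 48 h at 37 degrees C. CellTiter-Glo 10 min RT, luminescence. Normalized to DMSO and media-only wells.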
IL1B secr inh: inflammasome signaling inhibition, IL-1 beta readout. THP-1 LPS/ATP IL-1B secretion, AlphaLISA, 16 h; active compounds read low. actives 4.7% (n = 360,000). activity change, % at 57.5 µM; in the data active = activity change below about -50%; inconclusive = mostly about -30% to -49%
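Secreted IL-1B measured by AlphaLISA bead assay after 16 h compound exposure of THP-1 cells; compounds (final up to 57.5 uM) added 1 h before LPS (250 ng/mL) and ATP (1.25 mM) stimulation; lower signal means less secretion.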
DT40 TDP1 no CPT: qHTS for Inhibitors of human tyrosyl-DNA phosphodiesterase 1 (TDP1): qHTS in cells in absence of CPT. actives 15% (n = 420,000). Potency, µM (series often up to 46.2 µM), inactives show top-dose activity change, negative = growth inhibition, most hits filed as inhibitors. DT40 Tdp1-/- hTDP1 cells, no CPT, ATP luminescence, 48 h. AID 686978, 2013; note: potency is the fitted concentration of half-maximal effect; nearly all actives have a fitted effect of over 55% in size
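Chicken DT40 Tdp1-/- cells complemented with human TDP1, screened without camptothecin (DMSO vehicle only), 400 cells/well. Compounds pin-transferred, cells incubated at 37 °C for at least 48 hr. Growth read as ATP-dependent luminescence (CellTiter-Glo, 30 min at RT).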
ELG1 repair inh: ELG1-dependent DNA repair inhibition; HEK293T ELG1-luciferase reporter, luminescence, 16 h; DNA damage induced by 5-fluorouridine; Potency, µM (highest dose often 46.1 µM), for the others: at the highest dose activity change, negative = inhibition, hits mostly inhibitors; actives 2.3% (n = 330,000); AID 504467; note: potency is the fitted concentration of half-maximal effect; nearly all actives have a fitted effect of over 55% in size
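In this reporter screen, reduction of luminescence relative to DMSO vehicle indicated activity. Compounds and 5-fluorouridine were added together to 2,000 cells per well, incubated for 16 hr at 37 °C, then developed with ONE-Glo.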
Starred values were filed as active, the others as inactive; ? = inconclusive; / = no result given; [ ] = remark or other dose. Shown are actives, neighbours in structure and some others; about 19% of the full set was active somewhere. Unless noted, calls come from the whole dose curve; as a rule, active = well fitted curve in the direction sought with a large enough effect; inconclusive = small, poorly fitted or top-dose-only effect, or another doubt; inactive = no such curve, though single readings can be large; an effect the other way counts as inactive or inconclusive. Unless noted, % is set by controls: 0 for no effect and ±100 for the full control effect.

SMILES	HT1080 IDH1KD tx	TDP1 cell CPT	HT1080NT lethal	IL1B secr inh	DT40 TDP1 no CPT	ELG1 repair inh
Cc1nn(C)cc1/C=N/NC(=O)Cn1cncn1	15%	3%	8%	4	4%	22%
CC1=C(C(=O)Nc2ccccc2)C(c2cccs2)n2nc(SCc3ccccc3)nc2N1 (stereo not given)	/	-19%	/	/	?	/
CCN1CCN(C2=C(NS(=O)(=O)c3ccc(C)cc3)C(=O)c3ccccc3C2=O)CC1	?	12µM*	?	30	21µM*	-7%
CC(=O)N1CCN(c2ccc(NCc3cccc4ccccc34)cc2)CC1	-3%	?	-20%	-76*	?	-18%
Cc1cc(N/N=C2\CC(C)CC(C)(C)C2)nc2ccccc12 (stereo not given)	-1%	?	8%	36	?	1%
CN(Cc1ccccc1)C(=O)c1[nH]cnc1C(=O)Nc1ccc(Cl)cc1	-1%	?	?	-28	23µM*	-8%
CCOC(=O)CCc1c(C)c2ccc(OCc3cc([N+](=O)[O-])ccc3OC)cc2oc1=O	20%	26µM*	10%	-1	23µM*	-11%
CCSc1ncc(Cl)c(C(=O)N(Cc2ccccc2Cl)C2CCS(=O)(=O)C2)n1 (stereo not given)	/	18µM*	/	/	15µM*	/
Cc1ccc(NC(=O)CN(C)C(=O)CSc2nccn2C)cc1	16%	10%	16%	16	-15%	?
CC(=O)c1cccc(NC(=O)Cn2c(-c3cncs3)nc3ccccc32)c1	/	-2%	/	/	?	/
CCCCN(C(=O)CC1CCCC1)c1c(N)n(CC(C)C)c(=O)[nH]c1=O	-1%	-7%	-1%	2	-4%	4%
CCOc1ccc(Nc2cc(=O)oc3ccccc23)cc1	-24%	10µM*	-26%	-24	18µM*	?
Cn1nnnc1Sc1ncnc2scc(-c3cccc(Br)c3)c12	/	/	/	/	/	13µM*
O=C(Nc1ccc(S(=O)(=O)N2CCCC2)cc1)c1ccc(Br)o1	0%	-11%	-12%	-28	?	-1%
Cc1nc(-c2ccc(S(=O)(=O)Nc3ccc(Br)cc3Cl)s2)cs1	1%	-4%	-5%	8	-2%	-1%
Clc1ccc(-c2nnc(-c3ccco3)nc2N2CCCCC2)cc1	12%	21µM*	8%	-24	21µM*	-4%
CC(O)(c1ccc(F)c(F)c1)c1nc(-c2ccncc2)cs1 (stereo not given)	?	21µM*	-25%	12	13µM*	/
O=C(Nc1ccc(C(=O)O)cc1)Nc1ccc(F)cc1F	0%	16%	-12%	18	3%	24%
CCOc1ccccc1NC(=O)c1ccc(C(=O)Nc2ccccc2OCC)cc1	/	-11%	/	/	-12%	/
Cc1ccc(/C=C2\CCCC3=C2NC(=S)NC3c2ccc(C)cc2)cc1 (stereo not given)	-7%	-48%	2%	-16	?	2%
COCCNC(=S)N1CCN(c2cccc(C(F)(F)F)c2)CC1	?	?	-5%	20	23µM*	-19%
CCn1c(O)c(N=NC(=O)Cn2ccc(C(F)(F)F)n2)c2ccccc21	11%	-27%	18%	-22	?	9%
Nc1nc(-c2ccccn2)nc(N)c1Cc1ccccc1F	-10%	5.8µM*	-25%	15	4.6µM*	?
Cc1cc(C)c2oc(C(=O)Nc3c(C)n(C)n(-c4ccccc4)c3=O)cc(=O)c2c1	/	1%	/	/	-10%	/
CC(=O)N1CCc2c(sc(NC(=O)C3CCN(S(=O)(=O)c4cccs4)CC3)c2C(N)=O)C1	-8%	-3%	-14%	-20	-18%	14%
SMILES	HT1080 IDH1KD tx	TDP1 cell CPT	HT1080NT lethal	IL1B secr inh	DT40 TDP1 no CPT	ELG1 repair inh
CN1CC(=O)N2C(c3ccc(Cl)cc3)c3[nH]c4ccccc4c3C[C@H]2C1=O (stereo not given in full)	?	15µM*	-30%	-14	?	-18%
COCCCn1c(C(=O)Nc2ccc3c(c2)OCO3)cc2c(=O)n3ccccc3nc21	3%	18µM*	13%	20	26µM*	5%
CCOC(=O)c1nnc(-c2ccc(C)cc2)nc1Sc1ccc(Cl)cc1	-1%	8.2µM*	4%	5	8.2µM*	7%
CC(C)NC(=O)c1ccccc1NC(=O)c1nsc2ccccc12	/	-7%	/	/	-13%	/
CCN=c1scc(C)n1/N=C/c1ccc(O)c(O)c1O	-8%	15µM*	-6%	-17	7.3µM*	4%
O=C(NCCNC(=O)c1cc(Cl)ccc1Cl)c1cnccn1	12%	-5%	-5%	-15	-7%	-8%
COC(=O)N/N=C/c1cn(CCOc2ccc(OC)cc2)c2ccccc12	-11%	?	-10%	-21	?	-24%
O=C(N/N=C/c1ccc([N+](=O)[O-])cc1)c1cccc2cc[nH]c12	-4%	-27%	-1%	-12	?	8%
O=C(Nc1cccc(F)c1)c1ccc(-c2ccccc2Cl)o1	0%	?	4%	-29	16µM*	?
C=C1C=C(C(F)F)n2ncc(C(=O)N3CCN(c4ccccn4)CC3)c2N1	/	-2%	/	/	-16%	/
COc1cc(C(=O)NCC2CCCO2)ccc1OCc1ccc(Cl)cc1Cl (stereo not given)	-10%	?	-17%	-86*	?	?
CCS(=O)(=O)c1ccc(C(=O)Nc2ccccc2)c(Cl)c1Cl	-11%	?	-2%	-23	?	-10%
CC(C)c1ccc(NC(=O)c2ccc3c(c2)CCN3S(C)(=O)=O)cc1	?	21µM*	-29%	-29	8.2µM*	?
O=C(Nc1ccc(NS(=O)(=O)c2ccccc2)c(Cl)c1)c1ccccc1	-14%	-12%	-9%	12	-19%	/
Cn1c(C=O)c(-c2ccc3cc[nH]c3c2)c2ccccc21	0%	-29%	3%	23	-23%	-15%
O=C(COc1cccc(Cl)c1)Nc1nc(-c2ccc(S(=O)(=O)N3CCOCC3)cc2)cs1	-5%	21µM*	-2%	-2	12µM*	23µM*
Cc1ccccc1CN1CCN(C2CCC2)CC1CCO (stereo not given)	6%	0%	4%	8	-19%	-5%
